Inconclusive results are not listed. Entries that show only a call come without a potency. Calls of active or inactive are those of the source. Calls follow the shape of the dose curve; as a rule, active = well fitted cell-killing curve with a large enough effect; inconclusive = small, poorly fitted or top-dose-only effect, or effect the other way; inactive = no such curve, though single readings can be large or run the other way.
Assays:
[1] = Quantitative High-Throughput drug screen in 47 multiple myeloma cell lines against the NCATS MIPE library collection: PE2_PLB cell viability assay (AID 1919869); conditions: PE2_PLB myeloma cells viability, ATP luminescence, 48 h; series mostly up to 45.8 µM; also: nearly all actives have a fitted effect of over 35% in size
In short: (§1)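 Myeloma cells (500/well) treated with MIPE 4.0 compounds for 48 h at 37 °C, 5% CO2. Viability read as ATP via CellTiter-Glo luminescence after 5 min at RT; DMSO-only wells = 100%, media-only = 0% viability.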

[2] = Quantitative High-Throughput drug screen in 47 multiple myeloma cell lines against the NCATS MIPE library collection: PCM6_Riken cell viability assay (AID 1919870); conditions: CellTiter-Glo ATP, 48 h; series mostly up to 45.8 µM; also: nearly all actives have a fitted effect of over 30% in size
In short: as §1

[3] = Quantitative High-Throughput drug screen in 47 multiple myeloma cell lines against the NCATS MIPE library collection: RPMI8226_ATCC cell viability assay (AID 1919871); conditions: RPMI8226 myeloma viability, CellTiter-Glo ATP luminescence, 48 h; series mostly up to 45.8 µM; also: nearly all actives have a fitted effect of over 30% in size
In short: as §1

[4] = Quantitative High-Throughput drug screen in 47 multiple myeloma cell lines against the NCATS MIPE library collection: KMS28BM_JCRB cell viability assay (AID 1919874); conditions: CellTiter-Glo ATP, 48 h; series mostly up to 45.8 µM; also: nearly all actives have a fitted effect of over 35% in size
In short: as §1

[5] = Quantitative High-Throughput drug screen in 47 multiple myeloma cell lines against the NCATS MIPE library collection: OPM2_DSMZ cell viability assay (AID 1919872); conditions: OPM2 myeloma viability, CellTiter-Glo ATP luminescence, 48 h; series mostly up to 45.8 µM; also: nearly all actives have a fitted effect of over 30% in size
In short: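 Approved and investigational drugs from MIPE 4.0 were added by pin tool to 500 cells per well. After 48 hours at 37C, ATP-based CellTiter-Glo luminescence indicated remaining viability.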

[6] = Quantitative High-Throughput drug screen in 47 multiple myeloma cell lines against the NCATS MIPE library collection: KMS11_JCRBsus cell viability assay (AID 1919873); conditions: KMS11 myeloma viability, CellTiter-Glo ATP luminescence, 48 h; series mostly up to 45.8 µM; also: nearly all actives have a fitted effect of over 50% in size
In short: as §1

[7] = Quantitative High-Throughput drug screen in 47 multiple myeloma cell lines against the NCATS MIPE library collection: UTMC2_PLB cell viability assay (AID 1919868); conditions: CellTiter-Glo ATP luminescence, 48 h; viability (% of DMSO control): at 45.8 µM (top of the series); also: nearly all actives have a fitted effect of over 55% in size
In short: as §1
Potency is read from the fitted curve at half-maximal effect.

For `CNC(=O)N1N=C(c2ccc(N)cc2)c2cc3c(cc2CC1C)OCO3` (configuration not stated), the Potency [1] was 7.43 µM (active) and the Potency [2] was 13.2 µM (active).

With `Cn1cc(C2=C(c3cn(C4CCN(Cc5ccccn5)CC4)c4ccccc34)C(=O)NC2=O)c2ccccc21` the Potency [1] was 8.33 µM (active), the Potency [2] was 9.35 µM (active) and the Potency [3] was “inactive”. The Potency [4] was “inactive”.

In the case of `CCCC(C)(COC(N)=O)COC(=O)NC(C)C` (configuration not stated), the Potency [1] was “inactive”, the Potency [2] was “inactive” and the Potency [3] was “inactive”. For the same molecule, the Potency [5] was “inactive”.

With `O=C(O)C(=O)c1cn(Cc2ccccc2)c2ccc(-c3ccc(OC(F)(F)F)cc3)cc12` the Potency [2] was 16.6 µM (active), the Potency [3] was “inactive” and the Potency [5] was “inactive”. The Potency [4] was “inactive”.

For `CN(C)[C@@H]1C(=O)C(C(N)=O)=C(O)[C@@]2(O)C(=O)C3=C(O)c4c(O)cccc4[C@@](C)(O)[C@H]3C[C@@H]12`, the Potency [1] was “inactive”, the Potency [2] was “inactive” and the Potency [3] was 5.9 µM (active). The Potency [5] was 16.6 µM (active), the Potency [6] was “inactive” and the Potency [4] was “inactive”.

With `O=P1(NCCCl)OCCCN1CCCl` (configuration not stated) the Potency [2] was “inactive” and the Potency [5] was “inactive”.

In the case of `C[C@@H]1O[C@@H](O[C@H]2C[C@@H](O)[C@]3(CO)[C@H]4[C@H](O)C[C@]5(C)[C@@H](C6=CC(=O)OC6)CC[C@]5(O)[C@@H]4CC[C@]3(O)C2)[C@H](O)[C@H](O)[C@H]1O`, the Potency [7] was 0.0118 µM (active), the Potency [1] was 0.0332 µM (active) and the Potency [2] was 0.0187 µM (active). The Potency [6] was 0.0935 µM (active) and the Potency [4] was 0.0209 µM (active).

With `CNC(=O)c1ccc(N2C(=S)N(c3ccc(C#N)c(C(F)(F)F)c3)C(=O)C23CCC3)cc1F` the Potency [1] was 9.35 µM (active), the Potency [2] was 7.43 µM (active) and the Potency [3] was “inactive”. For the same molecule, the Potency [5] was “inactive”, the Potency [6] was “inactive” and the Potency [4] was “inactive”.

In the case of `CC(O)(CS(=O)(=O)c1ccc(F)cc1)C(=O)Nc1ccc(C#N)c(C(F)(F)F)c1` (configuration not stated), the Potency [7] was 4.18 µM (active), the Potency [1] was 0.418 µM (active) and the Potency [2] was 0.59 µM (active). For the same molecule, the Potency [3] was “inactive”, the Potency [6] was “inactive” and the Potency [4] was “inactive”.

In the case of `NCC1(CC(=O)O)CCCCC1`, the Potency [1] was “inactive”, the Potency [2] was 16.6 µM (active) and the Potency [3] was “inactive”. For the same molecule, the Potency [5] was “inactive”, the Potency [6] was “inactive” and the Potency [4] was “inactive”.

For `O=c1[nH]c2ccccc2n1CCCN1CCC(n2c(=O)[nH]c3cc(Cl)ccc32)CC1`, the Potency [2] was 2.96 µM (active) and the Potency [5] was “inactive”.

In the case of `COC[C@H]1OC(=O)c2coc3c2[C@@]1(C)C1=C(C3=O)C2CCC(=O)[C@@]2(C)C[C@H]1OC(C)=O` (some centres not stated), the Potency [7] was 0.264 µM (active), the Potency [1] was 1.66 µM (active) and the Potency [2] was 3.32 µM (active). For the same molecule, the Potency [3] was 5.9 µM (active), the Potency [5] was 10.5 µM (active) and the Potency [6] was 13.2 µM (active).

In the case of `C[C@@H]1[C@@H](C(=O)C[C@H]2O[C@@H]3O[C@]4(C)CC[C@@H]5[C@H](C)CC[C@@H]([C@H]2C)[C@@]35OO4)O[C@@H]2O[C@]3(C)CC[C@H]4[C@H](C)CC[C@@H]1[C@@]24OO3`, the Potency [7] was 0.166 µM (active), the Potency [1] was 0.264 µM (active) and the Potency [3] was 0.833 µM (active). The Potency [5] was 0.372 µM (active).

With `COC[C@@H](NC(C)=O)C(=O)NCc1ccccc1` the Potency [2] was “inactive”, the Potency [3] was “inactive” and the Potency [5] was “inactive”. For the same molecule, the Potency [6] was “inactive” and the Potency [4] was “inactive”.

For `C=C(C)[C@H]1Cc2c(ccc3c2O[C@@H]2COc4cc(OC)c(OC)cc4[C@@H]2C3=O)O1`, the Potency [7] was 0.332 µM (active), the Potency [1] was 0.372 µM (active) and the Potency [5] was 4.69 µM (active). The Potency [6] was 0.332 µM (active).

In the case of `COc1ccc(C(=O)c2c(C)n(CCN3CCOCC3)c3ccccc23)cc1`, the Potency [7] was “inactive”, the Potency [1] was “inactive” and the Potency [2] was “inactive”. The Potency [3] was “inactive”, the Potency [5] was “inactive” and the Potency [6] was “inactive”. For the same molecule, the Potency [4] was “inactive”.

For `Cn1c(CCCC(=O)O)nc2cc(N(CCCl)CCCl)ccc21`, the Potency [1] was 8.33 µM (active), the Potency [6] was “inactive” and the Potency [4] was “inactive”.

For `CN(C)CCN(C)CCc1ccc(Cl)c(Cl)c1`, the Potency [7] was “inactive”, the Potency [3] was “inactive” and the Potency [5] was “inactive”. The Potency [6] was “inactive” and the Potency [4] was “inactive”.

In the case of `O=C1CC[C@@]2(O)[C@H]3Cc4ccc(O)c5c4[C@@]2(CCN3CC2CC2)[C@H]1O5`, the Potency [7] was “inactive”, the Potency [1] was “inactive” and the Potency [2] was “inactive”. For the same molecule, the Potency [5] was “inactive”, the Potency [6] was “inactive” and the Potency [4] was “inactive”.

In the case of `Cc1cc(SCc2sc(-c3ccc(C(F)(F)F)c(F)c3)nc2C)ccc1OCC(=O)O`, the Potency [1] was 26.4 µM (active), the Potency [2] was 20.9 µM (active) and the Potency [3] was 18.7 µM (active). For the same molecule, the Potency [5] was “inactive”.

In the case of `CN1CCN(C(=O)O[C@H]2c3nccnc3C(=O)N2c2ccc(Cl)cn2)CC1`, the viability (% of DMSO control) [7] was 181% (active), the Potency [1] was “inactive” and the Potency [2] was “inactive”. The Potency [3] was “inactive”, the Potency [5] was “inactive” and the Potency [6] was “inactive”. For the same molecule, the Potency [4] was “inactive”.

With `N[C@@H](Cc1ccc(N(CCCl)CCCl)cc1)C(=O)O` the Potency [7] was 0.935 µM (active), the Potency [1] was 3.32 µM (active) and the Potency [2] was 3.72 µM (active). The Potency [5] was 18.7 µM (active), the Potency [6] was 23.5 µM (active) and the Potency [4] was 23.5 µM (active).

For `CNCC(O)c1ccc(O)cc1` (configuration not stated), the Potency [1] was “inactive”, the Potency [3] was “inactive” and the Potency [5] was “inactive”. The Potency [6] was “inactive” and the Potency [4] was “inactive”.

For `CC(C)CC(N(C)C)C1(c2ccc(Cl)cc2)CCC1` (configuration not stated), the Potency [1] was “inactive”, the Potency [5] was “inactive” and the Potency [6] was 18.7 µM (active).

— PubChem BioAssay (NCATS)
